Whole data set: some 11,000 sequences, median “log2 fold change” near 0.00022, cut for the highest 2% near 0.34. Some of the results follow.

In this assay the target is GST-SBP-SLBP (stem-loop binding protein) (Homo sapiens, UniProt Q14493 1-270). As to the kind of experiment: targeted RNA Bind-n-Seq; RBNS binding buffer: 25 mM Tris pH 7.5, 150 mM KCl, 3 mM MgCl2, 0.1% Tween, 0.5 mg/mL BSA, 1 mM DTT; 27 nM protein, 750 pM RNA pool; temperature not stated; high values mean tight binding. The following applies: protein: recombinant; tags: N-terminal GST and SBP (pGEX6P1-SBP); structured_RNA. In outline:
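The protein, carrying a GST-SBP tag, was produced in Rosetta(DE3) pLysS E. coli, purified on glutathione, and mixed at 27 nM with 750 pM of a designed RNA oligo pool made by T7 transcription in RBNS binding buffer. RNA that bound was reverse transcribed using a barcoded primer of 10 nucleotides, amplified by PCR and sequenced on a MiSeq with 200-cycle paired-end reads. FLASH joined the reads, HISAT2 aligned them, and they were collapsed by barcode before the binding signal was taken as the DEseq binary-logarithm fold change of read counts for each sequence.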
As to “GGUCACGUCUCAAUCAACUCACUAGAGGGGGGGAAAACCCCUUUACCCUCAAUUUCAACAGCUCGCAGUCAAG”, the binding signal was 0.352 ± 0.409 log2 fold change.
Next, “GGUCACGUCUCAAUCAACUCUCUAGAGGGGGGGAAAACCCCUUUACCCUCACUUUCAACAGCUCGCAGUCAAG”: 0.308 ± 0.399 log2 fold change; “GGUCACGUCUCAAUCAACUCGCAAGAGGGGGGGAAAACCCCUUUACCCUCAAUUUCAACAGCUCGCAGUCAAG”: 0.343 ± 0.444 log2 fold change; “GGUCACGUCUCAAUCAACUCGCAAGAGGGGGGGAAAACCCCUUUACCCUCAAAUUCAACAGCUCGCAGUCAAG”: 0.308 ± 0.444 log2 fold change.
Next, “GGUCACGUCUCAAUCAACUCCUCGGAGGGGGGGAAAACCCCUUUACCCUCAUAUUCAACAGCUCGCAGUCAAG”: 0.374 ± 0.433 log2 fold change; “GGUCACGUCUCAAUCAACUCCUCGGAGGGGGGGAAAACCCCUUUACCCUCACAUUCAACAGCUCGCAGUCAAG”: 0.424 ± 0.434 log2 fold change; “GGUCACGUCUCAAUCAACUCUCCAGAGGGGGGGAAAACCCCUUUACCCUCACAUUCAACAGCUCGCAGUCAAG”: 0.328 ± 0.444 log2 fold change.
As for “GGUCACGUCUCAAUCAACUCCACAGAGGGGGGGAAAACCCCUUUGCCCUCCAUAUCAACAGCUCGCAGUCAAG”, the binding signal was 0.437 ± 0.447 log2 fold change.
Regarding “GGUCACGUCUCAAUCAACUCAGAAGAGGGGGGGAAAACCCCUUUGCCCUCCAUAUCAACAGCUCGCAGUCAAG”, the binding signal worked out at 0.327 ± 0.401 log2 fold change.
On to “GGUCACGUCUCAAUCAACUCCUCAGAGGGGGGGAAAACCCCUUUGCCCUCCAAAUCAACAGCUCGCAGUCAAG”, for which the binding signal was 0.317 ± 0.412 log2 fold change.
“GGUCACGUCUCAAUCAACUCCCCAGAGGGGGGGAAAACCCCUUUGCCCUCAAUAUCAACAGCUCGCAGUCAAG”: the binding signal was found to be 0.552 ± 0.441 log2 fold change.
In the case of “GGUCACGUCUCAAUCAACUCUCCAGAGGGGGGGAAAACCCCUUUGCCCUCCACAUCAACAGCUCGCAGUCAAG”, the binding signal was 0.318 ± 0.411 log2 fold change.
On to “GGUCACGUCUCAAUCAACUCAUCAGAGGGGGGGAAAACCCCUUUGCCCUCCACAUCAACAGCUCGCAGUCAAG”, for which the binding signal was 0.401 ± 0.446 log2 fold change.
In the case of “GGUCACGUCUCAAUCAACUCAUCCCCCAGGGAAAGCCCUGGCUUACUCAACAGCUCGCAGUCAAG”, the binding signal came out at 0.352 ± 0.269 log2 fold change.
As for “GGUCACGUCUCAAUCAACUCAUUCCCCAGGGAAAGCCCUGGCUUUUUCAACAGCUCGCAGUCAAG”, the binding signal is 0.512 ± 0.316 log2 fold change.
Next, “GGUCACGUCUCAAUCAACUCAAUCCCCAGGGAAAUCCCUGGCUUACUCAACAGCUCGCAGUCAAG”: 0.371 ± 0.289 log2 fold change.
Turning to “GGUCACGUCUCAAUCAACUCAUUUCCCAGGGAAAGCCCUGGUAAUCUCAACAGCUCGCAGUCAAG”, the binding signal stood at 0.334 ± 0.275 log2 fold change.
For the sequence “GGUCACGUCUCAAUCAACUCUAUCCCCAGGGAAAGCCCUGGCUUACUCAACAGCUCGCAGUCAAG”, the binding signal was determined as 0.3 ± 0.283 log2 fold change.
For the sequence “GGUCACGUCUCAAUCAACUCUAUCCCCAGGGAAACCCCUGGCUUACUCAACAGCUCGCAGUCAAG”, the binding signal came out at 0.376 ± 0.273 log2 fold change.
Next, “GGUCACGUCUCAAUCAACUCAGUCCCCAGGGAAAGCCCUGGCAUAUUCAACAGCUCGCAGUCAAG”: 0.34 ± 0.375 log2 fold change; “GGUCACGUCUCAAUCAACUCUUUUUCCAGGGAAAGCCCUGGCUAUGUCAACAGCUCGCAGUCAAG”: 0.31 ± 0.256 log2 fold change.
“GGUCACGUCUCAAUCAACUCAAUCCCCAGGGAAAUCCCUGGUUUACUCAACAGCUCGCAGUCAAG”: the binding signal turned out to be 0.393 ± 0.26 log2 fold change.
Consider “GGUCACGUCUCAAUCAACUCUUUUUCCAGGGAAAGCCCUGGCAUGUUCAACAGCUCGCAGUCAAG”, for which the binding signal worked out at 0.337 ± 0.241 log2 fold change.
As to “GGUCACGUCUCAAUCAACUCUUCUUCCAGGGAAAGCCCUGGCUAUUUCAACAGCUCGCAGUCAAG”, the binding signal was 0.333 ± 0.251 log2 fold change.
Turning to “GGUCACGUCUCAAUCAACUCAUCCCCCAGGGAAAUCCCUGGCUUACUCAACAGCUCGCAGUCAAG”, the binding signal came to 0.468 ± 0.259 log2 fold change.
Consider “GGUCACGUCUCAAUCAACUCAUCUUCCAGGGAAAGCCCUGGCUUUCUCAACAGCUCGCAGUCAAG”, for which the binding signal came out at 0.425 ± 0.292 log2 fold change.
Next, “GGUCACGUCUCAAUCAACUCAACUCCCAGGGAAAUCCCUGGUUAUCUCAACAGCUCGCAGUCAAG”: 0.334 ± 0.284 log2 fold change.
Regarding “GGUCACGUCUCAAUCAACUCAGUUCCCAGGGAAAGCCCUGGCAUUUUCAACAGCUCGCAGUCAAG”, the binding signal is 0.449 ± 0.362 log2 fold change.
The same measure for “GGUCACGUCUCAAUCAACUCUAUCUCCAGGGAAACCCCUGGCAAACUCAACAGCUCGCAGUCAAG”: 0.323 ± 0.268 log2 fold change; for “GGUCACGUCUCAAUCAACUCUAUCUCCAGGGAAACCCCUGGCUAACUCAACAGCUCGCAGUCAAG”: 0.366 ± 0.263 log2 fold change; for “GGUCACGUCUCAAUCAACUCUAUCUCCAGGGAAAACCCUGGCUAUUUCAACAGCUCGCAGUCAAG”: 0.433 ± 0.244 log2 fold change.
Regarding “GGUCACGUCUCAAUCAACUCAAUCUCCAGGGAAAGCCCUGGCUAACUCAACAGCUCGCAGUCAAG”, the binding signal turned out to be 0.405 ± 0.277 log2 fold change.
Regarding “GGUCACGUCUCAAUCAACUCAUCCUCCAGGGAAACCCCUGGCUAUUUCAACAGCUCGCAGUCAAG”, the binding signal was determined as 0.363 ± 0.269 log2 fold change.
Next, “GGUCACGUCUCAAUCAACUCUAUCUCCAGGGAAAGCCCUGGCUUACUCAACAGCUCGCAGUCAAG”: 0.329 ± 0.278 log2 fold change; “GGUCACGUCUCAAUCAACUCAUCCUCCAGGGAAACCCCUGGCUAUCUCAACAGCUCGCAGUCAAG”: 0.3 ± 0.279 log2 fold change.
For the sequence “GGUCACGUCUCAAUCAACUCUAUCUCCAGGGAAAGCCCUGGUUAUCUCAACAGCUCGCAGUCAAG”, the binding signal amounted to 0.334 ± 0.307 log2 fold change.
On to “GGUCACGUCUCAAUCAACUCUAUCUCCAGGGAAAACCCUGGCUAACUCAACAGCUCGCAGUCAAG”, for which the binding signal is 0.369 ± 0.3 log2 fold change.
“GGUCACGUCUCAAUCAACUCAUCCUCCAGGGAAAACCCUGGCAUAUUCAACAGCUCGCAGUCAAG”: the binding signal was determined as 0.384 ± 0.243 log2 fold change.
On to “GGUCACGUCUCAAUCAACUCUAUCCCCAGGGAAAACCCUGGCUAUCUCAACAGCUCGCAGUCAAG”, for which the binding signal is 0.336 ± 0.26 log2 fold change.
Turning to “GGUCACGUCUCAAUCAACUCAUUUUCCAGGGAAAUCCCUGGCAUAUUCAACAGCUCGCAGUCAAG”, the binding signal came out at 0.33 ± 0.202 log2 fold change.
Take “GGUCACGUCUCAAUCAACUCAUCUCCCAGGGAAAACCCUGGCUAUCUCAACAGCUCGCAGUCAAG”: the binding signal was 0.3 ± 0.284 log2 fold change.
Next, “GGUCACGUCUCAAUCAACUCUUAAGAGGGGGGGAAAACCCCUUUGCCCUCACACUCAACAGCUCGCAGUCAAG”: 0.323 ± 0.393 log2 fold change; “GGUCACGUCUCAAUCAACUCUCUAGAGGGGGGGAAAACCCCUUUGCCCUCACUAUCAACAGCUCGCAGUCAAG”: 0.386 ± 0.408 log2 fold change; “GGUCACGUCUCAAUCAACUCUCUAGAGGGGGGGAAAACCCCUUUGCCCUCACACUCAACAGCUCGCAGUCAAG”: 0.353 ± 0.4 log2 fold change.
Next, “GGUCACGUCUCAAUCAACUCAAAAGAGGGGGGGAAAACCCCUUUACCCUCAUAUUCAACAGCUCGCAGUCAAG”: 0.449 ± 0.451 log2 fold change; “GGUCACGUCUCAAUCAACUCAAAAGAGGGGGGGAAAACCCCUUUACCCUCAUCUUCAACAGCUCGCAGUCAAG”: 0.535 ± 0.407 log2 fold change.
The same measure for “GGUCACGUCUCAAUCAACUCCAAAGAGGGGGGGAAAACCCCUUUACCCUCAUCUUCAACAGCUCGCAGUCAAG”: 0.443 ± 0.434 log2 fold change.

The values above are taken from PMC5892938, “SARNAclust: Semi-automatic detection of RNA protein binding motifs from immunoprecipitation data”.
